Measurements as given in PubChem BioAssay.

Assay: binders of probe aFSTL3 on microarray, primary screen, stem cell growth factor project, biochemical, small-molecule microarray, fluorescence 635/667 (AID 1064);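 also: measures binding of the biotinylated anti-FSTL3 antibody to printed compounds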
Settings: higher = more signal
In the case of O=C1OCCC=C[C@H]2OC34C=CCN(Cc5ccccc5)C(=O)[C@H]3N(CCCCCCO)C(=O)[C@@H]4C12 (stereo partly drawn), the composite z-score is reported as 0.359.
CN(C)CCCCNC(=O)[C@H]1C[C@H]2C(=O)N[C@@H](Cc3ccccc3)C(=O)N2[C@H]1c1ccc(O)cc1 gave a composite z-score of -0.289.
Molecule COCCOC(=O)N1C(=O)[C@@]2(c3cc(C#CCC(C(=O)OC)C(=O)OC)ccc31)[C@H](c1ccccc1OCCO)N1[C@H](c3ccccc3)[C@H](c3ccccc3)OC(=O)[C@H]1[C@@H]2C(=O)N1CCc2cc(OC)c(OC)cc2C1 has a composite z-score of -0.257.
For COC(=O)[C@@]1(Cc2ccccc2)[C@H]2c3cc(C(=O)N(C)C)n(Cc4c(-c5ccccc5)noc4C)c3C[C@H]2CN1C(=O)c1ccccc1, the composite z-score was 0.948.
In the case of O=C1C[C@@](C(=O)NC2CC2)(c2ccc([N+](=O)[O-])cc2)[C@@H](c2ccc(CO)cc2)N1CC12CC3CC(CC(C3)C1)C2, the composite z-score is reported as -0.0569.
COCCOC(=O)N1C(=O)[C@@]2(c3cc(C#CC4=CCCCC4)ccc31)[C@H](C(=O)NC[C@H](O)c1ccccc1)[C@H]1C(=O)O[C@H](c3ccccc3)[C@H](c3ccccc3)N1[C@@H]2c1ccc(O)cc1 gave a composite z-score of -0.377.
Molecule CC(C)NC(=O)[C@@]1(Cc2ccccc2I)c2ccccc2C(=O)N(Cc2ccccc2)[C@H]1c1ccc(CO)cc1 has a composite z-score of 0.0478.
For O=C1N(CCS(=O)(=O)c2ccccc2)c2ccccc2C[C@@]12COC(c1ccc(OCCCO)cc1)=N2, the composite z-score was -0.178.
Work on CC(C)(C)N1CC=CC23O[C@@H]4C=CCOC(=O)[C@@H]4[C@H]2C(=O)N(CCCCCO)[C@@H]3C1=O (stereo partly drawn) yielded a composite z-score of 0.469.
Molecule COCCOC(=O)N1C(=O)[C@@]2(c3cc(C#CCNC(N)=O)ccc31)[C@H](C(=O)N1CCN(c3ncccn3)CC1)[C@H]1C(=O)O[C@H](c3ccccc3)[C@H](c3ccccc3)N1[C@@H]2c1ccccc1OCCO has a composite z-score of 0.397.
COCCOC(=O)N1C(=O)[C@@]2(c3ccccc31)[C@H](c1ccc(O)cc1)N1[C@H](c3ccccc3)[C@H](c3ccccc3)OC(=O)[C@H]1[C@@H]2C(=O)N1CCc2cc(OC)c(OC)cc2C1 showed a composite z-score of 0.21.
CCCN1C(=O)[C@]2(COC(c3ccc(OCCCO)cc3)=N2)Cc2ccccc21 showed a composite z-score of 0.955.
For NC(=O)NCC#Cc1ccc2c(c1)[C@]1(C(=O)N2)[C@H](C(=O)NC[C@H](O)c2ccccc2)[C@H]2C(=O)O[C@H](c3ccccc3)[C@H](c3ccccc3)N2[C@@H]1c1ccc(O)cc1, the composite z-score was -0.261.
CC(C)N1C(=O)c2ccccc2[C@@H](C(=O)NCCCN(C)C)[C@@H]1c1ccc(CO)cc1 gave a composite z-score of 0.878.
Work on CC(C)=CCCC(C)=CC(O)C1C=CC2C(=O)N(c3ccccc3)C(=O)C2N1Nc1ccccc1 (stereo not drawn) yielded a composite z-score of 0.475.
For CN(C)CCCCCCNC(=O)[C@H]1C[C@H]2C(=O)N[C@@H](CCCCN)C(=O)N2[C@H]1c1ccc(O)cc1, the composite z-score was 3.42.
For O=C1O[C@H](c2ccccc2)[C@H](c2ccccc2)N2[C@H]1[C@@H](C(=O)N1CCN(c3ncccn3)CC1)[C@]1(C(=O)Nc3ccccc31)[C@H]2c1ccc(OCCO)cc1, the composite z-score was -0.371.
COc1cc2c(cc1O)C(C)N(Cc1cccc(OC(F)(F)F)c1)CC2 (stereo not drawn) gave a composite z-score of 0.067.
For [N-]=[N+]=NCc1ccccc1C[C@@]1(C(=O)N2CCOCC2)N=C(c2ccc(OCCCO)cc2)O[C@@H]1c1ccccc1CN=[N+]=[N-], the composite z-score was 0.998.
Work on N[C@@H](Cc1ccccc1)Cn1cc(-c2ccccc2)nn1 yielded a composite z-score of 0.407.
CC(=CC1CCCCC1)[C@@H](NC(=O)c1ccc(C(F)(F)F)cc1)c1ccc(-c2ccccc2)cc1 showed a composite z-score of 0.21.
Molecule CCOC(=O)C[C@H]1[C@H](OC(=O)c2ccccc2-c2ccccc2)[C@@H](NC(=O)c2ccc3ccccc3c2)c2cc(OCCCO)ccc2N1C(=O)c1ccc2ccccc2n1 has a composite z-score of -0.279.
In the case of CC(c1ccccc1)C(O)C1C=CC2C(=O)NC(=O)C2N1Nc1ccccn1 (stereo not drawn), the composite z-score is reported as 0.166.

Assay: binders from COS7 lysate, DM2A8 probe, primary screen, torsin A project, cell lysate, small-molecule microarray, fluorescence 635/667 (AID 1065)
Settings: higher = more signal, COS7 lysate expressing mutant human TOR1A
In the case of COCCOC(=O)N1C(=O)[C@@]2(c3cc(C#Cc4ccc(OC)cc4)ccc31)[C@H](C(=O)N1CCN(c3ncccn3)CC1)[C@H]1C(=O)O[C@H](c3ccccc3)[C@H](c3ccccc3)N1[C@@H]2c1ccc(O)cc1, the composite z-score is reported as 0.0053.
With COC(=O)C(CC#Cc1ccc2c(c1)[C@]1(C(=O)N2)[C@H](C(=O)NC[C@H](O)c2ccccc2)[C@H]2C(=O)O[C@H](c3ccccc3)[C@H](c3ccccc3)N2[C@@H]1c1ccc(OCCO)cc1)C(=O)OC the composite z-score was 1.2.
O=C1C2C=CC(C(O)c3ccc(-c4ccccc4)s3)N(n3cnnc3)C2C(=O)N1Cc1ccccc1 (stereo not drawn) showed a composite z-score of -0.0982.
Work on O=c1cccc(C=Cc2ccccc2)o1 yielded a composite z-score of -0.609.
C=C(C(=O)CC[C@H](OC(C)=O)c1ccc(OCCO)cc1)C(C)C showed a composite z-score of 0.194.
Work on CCCC[C@H]1OB(O)C[C@H]2C1=C(C)C[C@H]1C(=O)N(Cc3ccccc3)C(=O)[C@H]12 yielded a composite z-score of 0.383.
With CCCCC(CC)C(O)C1C=CC2C(=O)N(c3ccccc3)C(=O)C2N1Nc1ccccc1 (stereo not drawn) the composite z-score was 0.34.
For O=C(OCCF)C1=CCC(c2cccc(Cl)c2)O1 (stereo not drawn), the composite z-score was 0.0213.
COCC1=C2[C@@H](CCc3ccccc3)OB(O)C[C@@H]2[C@@H]2C(=O)N(Cc3ccccc3)C(=O)[C@@H]2C1 gave a composite z-score of -0.138.
For CC(C)C[C@@H]1NC(=O)[C@H]2C[C@@H](C(=O)NCCCCCNC(=O)CS)[C@@H](c3cccc(OCCO)c3)N2C1=O, the composite z-score was 0.235.
In the case of COc1ccc(CCN2C(=O)[C@@]3(Cc4ccccc42)c2ccccc2C(=O)N(Cc2ccccc2Cl)[C@H]3c2ccc(CO)cc2)cc1, the composite z-score is reported as -0.73.
CCCCCN1CC=CC23O[C@@H]4C=CCOC(=O)[C@@H]4[C@H]2C(=O)N(CCCO)[C@@H]3C1=O (stereo partly drawn) gave a composite z-score of 0.777.
Work on O=C1OCCC=C[C@H]2OC34C=CCN(Cc5ccccc5)C(=O)[C@H]3N(CCCCCCO)C(=O)[C@@H]4C12 (stereo partly drawn) yielded a composite z-score of -1.01.
Molecule CN(C)CCCCNC(=O)[C@H]1C[C@H]2C(=O)N[C@@H](Cc3ccccc3)C(=O)N2[C@H]1c1ccc(O)cc1 has a composite z-score of 0.703.
With COCCOC(=O)N1C(=O)[C@@]2(c3cc(C#CCC(C(=O)OC)C(=O)OC)ccc31)[C@H](c1ccccc1OCCO)N1[C@H](c3ccccc3)[C@H](c3ccccc3)OC(=O)[C@H]1[C@@H]2C(=O)N1CCc2cc(OC)c(OC)cc2C1 the composite z-score was 0.007.
In the case of COC(=O)[C@@]1(Cc2ccccc2)[C@H]2c3cc(C(=O)N(C)C)n(Cc4c(-c5ccccc5)noc4C)c3C[C@H]2CN1C(=O)c1ccccc1, the composite z-score is reported as -0.287.
For O=C1C[C@@](C(=O)NC2CC2)(c2ccc([N+](=O)[O-])cc2)[C@@H](c2ccc(CO)cc2)N1CC12CC3CC(CC(C3)C1)C2, the composite z-score was -0.121.
COCCOC(=O)N1C(=O)[C@@]2(c3cc(C#CC4=CCCCC4)ccc31)[C@H](C(=O)NC[C@H](O)c1ccccc1)[C@H]1C(=O)O[C@H](c3ccccc3)[C@H](c3ccccc3)N1[C@@H]2c1ccc(O)cc1 showed a composite z-score of 0.189.
In the case of CC(C)NC(=O)[C@@]1(Cc2ccccc2I)c2ccccc2C(=O)N(Cc2ccccc2)[C@H]1c1ccc(CO)cc1, the composite z-score is reported as 0.613.
O=C1N(CCS(=O)(=O)c2ccccc2)c2ccccc2C[C@@]12COC(c1ccc(OCCCO)cc1)=N2 showed a composite z-score of 0.858.
With CC(C)(C)N1CC=CC23O[C@@H]4C=CCOC(=O)[C@@H]4[C@H]2C(=O)N(CCCCCO)[C@@H]3C1=O (stereo partly drawn) the composite z-score was -0.555.
COCCOC(=O)N1C(=O)[C@@]2(c3cc(C#CCNC(N)=O)ccc31)[C@H](C(=O)N1CCN(c3ncccn3)CC1)[C@H]1C(=O)O[C@H](c3ccccc3)[C@H](c3ccccc3)N1[C@@H]2c1ccccc1OCCO gave a composite z-score of 0.242.
Work on COCCOC(=O)N1C(=O)[C@@]2(c3ccccc31)[C@H](c1ccc(O)cc1)N1[C@H](c3ccccc3)[C@H](c3ccccc3)OC(=O)[C@H]1[C@@H]2C(=O)N1CCc2cc(OC)c(OC)cc2C1 yielded a composite z-score of 0.0749.
CCCN1C(=O)[C@]2(COC(c3ccc(OCCCO)cc3)=N2)Cc2ccccc21 gave a composite z-score of 0.325.
NC(=O)NCC#Cc1ccc2c(c1)[C@]1(C(=O)N2)[C@H](C(=O)NC[C@H](O)c2ccccc2)[C@H]2C(=O)O[C@H](c3ccccc3)[C@H](c3ccccc3)N2[C@@H]1c1ccc(O)cc1 showed a composite z-score of 0.362.
CC(C)N1C(=O)c2ccccc2[C@@H](C(=O)NCCCN(C)C)[C@@H]1c1ccc(CO)cc1 showed a composite z-score of -0.194.
CC(C)=CCCC(C)=CC(O)C1C=CC2C(=O)N(c3ccccc3)C(=O)C2N1Nc1ccccc1 (stereo not drawn) gave a composite z-score of 0.135.
In the case of CN(C)CCCCCCNC(=O)[C@H]1C[C@H]2C(=O)N[C@@H](CCCCN)C(=O)N2[C@H]1c1ccc(O)cc1, the composite z-score is reported as 2.29.
With O=C1O[C@H](c2ccccc2)[C@H](c2ccccc2)N2[C@H]1[C@@H](C(=O)N1CCN(c3ncccn3)CC1)[C@]1(C(=O)Nc3ccccc31)[C@H]2c1ccc(OCCO)cc1 the composite z-score was 0.0417.
For COc1cc2c(cc1O)C(C)N(Cc1cccc(OC(F)(F)F)c1)CC2 (stereo not drawn), the composite z-score was -0.142.
[N-]=[N+]=NCc1ccccc1C[C@@]1(C(=O)N2CCOCC2)N=C(c2ccc(OCCCO)cc2)O[C@@H]1c1ccccc1CN=[N+]=[N-] showed a composite z-score of 0.232.
Molecule N[C@@H](Cc1ccccc1)Cn1cc(-c2ccccc2)nn1 has a composite z-score of 0.556.
Work on CC(=CC1CCCCC1)[C@@H](NC(=O)c1ccc(C(F)(F)F)cc1)c1ccc(-c2ccccc2)cc1 yielded a composite z-score of -0.259.
CCOC(=O)C[C@H]1[C@H](OC(=O)c2ccccc2-c2ccccc2)[C@@H](NC(=O)c2ccc3ccccc3c2)c2cc(OCCCO)ccc2N1C(=O)c1ccc2ccccc2n1 showed a composite z-score of 0.353.
Molecule CC(c1ccccc1)C(O)C1C=CC2C(=O)NC(=O)C2N1Nc1ccccn1 (stereo not drawn) has a composite z-score of -0.0988.
